Screening data as filed in PubChem.
PLK1 PBD inh = inhibitors of human PLK1 polo-box domain binding; P53350; Plk1 PBD binding of FITC phosphopeptide, fluorescence polarization; Potency, µM, inactives show max response, negative = inhibition, hits mostly inhibitors; 360,000 compounds, 2.8% hits; also: potency is read from the fitted curve at half-maximal effect; series mostly up to about 57 µM; % is scaled to controls: 0 for no effect and ±100 for the full control effect; nearly all actives have a fitted effect of over 65% in size
Target sequence (P53350 whole entry, looked up, the tested form may be a part): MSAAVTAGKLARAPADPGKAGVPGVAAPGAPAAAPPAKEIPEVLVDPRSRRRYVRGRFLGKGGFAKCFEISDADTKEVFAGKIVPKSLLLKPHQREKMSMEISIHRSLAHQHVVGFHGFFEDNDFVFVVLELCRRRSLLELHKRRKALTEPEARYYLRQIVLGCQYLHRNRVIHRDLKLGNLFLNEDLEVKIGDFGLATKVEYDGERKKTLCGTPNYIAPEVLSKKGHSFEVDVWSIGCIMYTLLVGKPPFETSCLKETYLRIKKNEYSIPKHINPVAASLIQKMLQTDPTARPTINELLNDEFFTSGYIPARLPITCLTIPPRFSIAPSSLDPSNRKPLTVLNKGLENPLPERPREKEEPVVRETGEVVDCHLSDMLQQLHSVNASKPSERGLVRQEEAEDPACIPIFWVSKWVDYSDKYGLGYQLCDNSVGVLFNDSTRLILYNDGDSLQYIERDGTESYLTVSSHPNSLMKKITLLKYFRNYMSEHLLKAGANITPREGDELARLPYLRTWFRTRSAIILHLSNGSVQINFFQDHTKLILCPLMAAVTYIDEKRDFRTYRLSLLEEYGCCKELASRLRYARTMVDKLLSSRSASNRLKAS
PTAP TSG101 blk = blocks PTAP/TSG101 interaction to inhibit HIV-1 budding. Potency, µM (top dose mostly 115 µM), for inactives: at the top dose activity change, negative = inhibition, usual class: inhibitors. AID 493005. Fluorescence polarization, FITC-PTAP peptide / Tsg101 binding. 340,000 tested, under 10 active; active = well fitted inhibition curve with a large enough effect in the main read-out, with a control signal flat, not every such curve was filed as active; inconclusive = small, poorly fitted or top-dose-only effect, or effect the other way, or a change in a side signal; inactive = no such curve, though single readings can be large or run the other way; also: potency is read from the fitted curve at half-maximal effect; % of control where 0% means no effect
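Fluorescence polarization binding of Tsg101 binding domain (10 uM final) to FITC-labeled PTAP peptide (50 nM final) in HEPES pH 7.5 buffer with NaCl, Tween 20, EDTA, TCEP. Compounds added before peptide; binding 20 min at RT.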
VDR inhibitor = blocks the human vitamin D receptor; VDR-SRC2-3 peptide fluorescence polarization, 2 h; P11473; 400,000 compounds, 0.93% hits; Potency, µM, for the others: max response, negative = inhibition, actives largely listed as inhibitors; also: potency is read from the fitted curve at half-maximal effect; % is scaled to controls: 0 for no effect and ±100 for the full control effect
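After 23 nl compound addition and a short centrifugation, plates sat for 2 hours at ambient temperature; polarization of fluorescence then indicated loss of VDR binding to peptide SRC2-3.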
TSHR antagonist = blocks TSH signaling through the human TSH receptor. P16473. TSHR-expressing cells, TSH-stimulated cAMP HTRF, 2 h; hits give low values. activity change, negative = inhibition, % at 11.5 µM. 330,000 compounds, 0.2% hits;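 active = activity change below a set negative limit, meaning inhibition stronger than a set level, cut at about -70% in these data; inconclusive = activity change between two set negative limits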; also: % is scaled to controls: 0 for no effect and ±100 for the full control effect
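Antagonism was scored as loss of TSH-driven cAMP in TSHR cells, stimulated with 4nM TSH (EC80) for 2 hours at 37 deg C and detected by homogeneous HTRF competition immunoassay.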
uPA generation = cell surface uPA generation inhibition; cell surface uPA generation assay, qHTS; Potency, µM (series often up to 38.3 µM), inactives show at the highest dose activity change, negative = inhibition, usual class: inhibitors; 330,000 compounds, 0.31% hits; AID 540303; active = well fitted inhibition curve with a large enough effect; inconclusive = small, poorly fitted or top-dose-only effect; inactive = no such curve, though single readings can be large or run the other way; tested in mouse RAW 264.7 cells; also: potency is read from the fitted curve at half-maximal effect; % is scaled to controls: 0 for no effect and ±100 for the full control effect; nearly all actives have a fitted effect of over 55% in size
VDR inh confirm = inhibits human vitamin D receptor, primary hit validation; shares compounds with VDR inhibitor; Potency, µM, hits mostly inhibitors; VDR-coactivator inhibition assay, qHTS confirmation; 840 compounds, 89% hits; also: potency is read from the fitted curve at half-maximal effect
VDR FP = confirmation of human VDR-coactivator binding inhibitors, fluorescein label | shares compounds with VDR inhibitor | Potency, µM (highest dose often 57.1 µM), without a hit: at the top dose activity change, negative = inhibition, hits mostly inhibitors | VDR-coactivator binding, fluorescein fluorescence polarization | 840 compounds, 48% hits | AID 602200; also: potency is read from the fitted curve at half-maximal effect
VDR bla = inhibits human VDR in beta-lactamase reporter cells. AID 602202. VDR beta-lactamase reporter cells, FRET ratio; cells co-treated with VDR agonist LG190178. 840 compounds, 23% hits. shares compounds with VDR inhibitor. Potency, µM (top dose mostly 46.1 µM), for inactives: at the highest dose activity change, negative = inhibition, most hits filed as inhibitors; also: potency is read from the fitted curve at half-maximal effect; % is scaled to controls: 0 for no effect and ±100 for the full control effect
VDR viability = cytotoxic in counter-screen for VDR inhibitors; Potency, µM (series often up to 48.3 µM), for inactives: top-dose activity change, negative = cytotoxicity, usual class: cytotoxic; AID 602204; 840 compounds, 18% hits; cytotoxicity counter-screen, cell viability, qHTS; shares compounds with VDR inhibitor;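 also: potency is read from the fitted curve at half-maximal effect; plate controls were DMSO for no effect and high-concentration cycloheximide for full effect; nearly all actives have a fitted effect of over 75% in size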
* marks the source's active call; other numbers are inactive results; ? = inconclusive; · = no result given. Compounds with a hit are over-represented: about 3.1% of the library has one in this group of screens. Unless noted, calls follow the shape of the dose curve; as a rule, active = well fitted curve in the direction sought with a large enough effect; inconclusive = small, poorly fitted or top-dose-only effect, or another doubt; inactive = no such curve, though single readings can be large; an effect the other way counts as inactive or inconclusive.

SMILES | PLK1 PBD inh | PTAP TSG101 blk | VDR inhibitor | TSHR antagonist | uPA generation | VDR inh confirm | VDR FP | VDR bla | VDR viability
Cc1[nH]n(-c2ncc(-c3ccc(Cl)cc3)s2)c(=O)c1C(c1ccc(Cl)cc1)C(C#N)C#N (centres undefined) | 9.5µM* | -7% | 50µM* | -6 | 0% | 8.4* | 7.9µM* | 14% | -6%
CC(C)(C)c1ccc(C(=O)CC(Sc2ccc(Cl)cc2)C(=O)O)cc1 (centres undefined) | 11µM* | 2% | 10µM* | -43 | -12% | 11* | 3.2µM* | -29% | ?
COc1ccccc1OC(=O)CCc1nc2ccccc2s1 | ? | -10% | -14% | 14 | 9% | · | · | · | ·
CCCCCC1C(=O)N2C=C(c3ccccc3)c3ccccc3N2C1=O (centres undefined) | ? | 0% | 22µM* | · | 6% | 4.7* | 4µM* | 26% | 3%
Cc1ccccc1CS(=O)(=O)c1nnc([C@H](Cc2ccccc2)NC(=O)OC(C)(C)C)o1 | 7.5µM* | -4% | 20µM* | ? | ? | 6* | 3.5µM* | ? | ?
CC[C@@]1(c2ccccc2OC)C(=O)N(C(=O)OC)N1C(=O)OC | ? | 0% | 24% | 22 | ? | · | · | · | ·
Cc1ccc(C(=O)Oc2oc(-c3ccco3)nc2C=Nc2ccc(Cl)cc2)cc1 | 4.7µM* | -1% | 50µM* | -4 | -7% | 11* | ? | -4% | 1%
COCCCNC(=O)Cn1c(=O)n(CCCC(=O)NCc2ccc(C)cc2)c(=O)c2ccccc21 | · | · | -2% | · | · | · | · | · | ·
COc1ccc(C(=O)/C=C/C(=O)N(CC(=O)NC2CCCCC2)Cc2ccccc2)c(O)c1 | 5.3µM* | -1% | 28µM* | -45 | -9% | 12* | ? | 13µM* | ?
O=C(Oc1oc(-c2ccco2)nc1C=Nc1ccccc1)c1ccoc1 | 4.7µM* | -6% | 50µM* | 12 | 7% | ? | ? | ? | ?
O=C(O)C1CCCN(S(=O)(=O)c2cccs2)C1 (centres undefined) | -5% | -4% | -1% | -7 | -11% | · | · | · | ·
CCN1CCN(C(=S)c2ccc(OCC(=O)Nc3ccc(OC)cc3)cc2)CC1 | -4% | -8% | 15% | · | 1% | · | · | · | ·
O=C(CCN1CCOCC1)c1ccc(Br)cc1 | 12µM* | 2% | 22µM* | 5 | -4% | 24* | ? | ? | ?
C[C@H]1CC[C@@H]2N(C1)C[C@H]1[C@@H]3C[C@H]4[C@@H](C/C(=N\O)[C@H]5C[C@@H](O)CC[C@@]54C)[C@@H]3CC[C@H]1[C@]2(C)O | · | · | 5% | · | · | · | · | · | ·
COc1cccc(/C=C/C(=O)c2cccc([N+](=O)[O-])c2)c1OC | ? | -1% | 8.9µM* | -3 | -3% | 3.8* | 3.2µM* | ? | ?
NS(=O)(=O)c1ccc(CCNC(=O)c2cccc(S(=O)(=O)N3CCc4ccccc43)c2)cc1 | 0% | · | · | · | · | · | · | · | ·
COCCCNC(=O)c1ccc(C(=O)NCCCOC)cc1 | -2% | · | -7% | 4 | 4% | · | · | · | ·
O=[S@]1Oc2ccccc2-c2ccccc21 | 2.1µM* | 19% | 6.3µM* | · | -2% | 4.7* | ? | -10% | 31%
COCC(=O)N1CCC2(CC1)CCN(c1ncccn1)CC2 | · | · | 0% | · | · | · | · | · | ·
CCS(=O)(=O)N1CCc2cc(C(=O)Nc3cc(OC)c(Cl)cc3OC)ccc21 | · | · | 4% | · | · | · | · | · | ·
O=C1/C(=C/c2cccnc2)CCC/C1=C\c1cccnc1 | -13% | 0% | 50µM* | 1 | 8.9µM* | 13* | 20µM* | 5.8µM* | 15µM*
Cn1nc([N+](=O)[O-])nc1Oc1ccccc1N | 0% | -3% | 2% | -5 | 0% | · | · | · | ·
CCCNC(=O)CCNC(=O)c1ccc(C(C)(C)C)cc1 | -4% | · | 7% | -1 | 2% | · | · | · | ·
CCN(CC)S(=O)(=O)c1ccc2c(c1)nc(CN(C)C(=O)c1cccc(Cl)c1)n2C | · | · | 7% | · | · | · | · | · | ·
O=C(/C=C/c1ccccc1)Nc1cccc(S(=O)(=O)Nc2ccccc2F)c1 | 1.2µM* | -5% | 11µM* | -7 | 1% | 4.2* | ? | 18% | ?
SMILES | PLK1 PBD inh | PTAP TSG101 blk | VDR inhibitor | TSHR antagonist | uPA generation | VDR inh confirm | VDR FP | VDR bla | VDR viability
O=C(Nc1cc(S(=O)(=O)N2CCOCC2)ccc1N1CCCCC1)c1cc(-c2ccccn2)nc2ccccc12 | 4.2µM* | 2% | 45µM* | -3 | 2% | 24* | 8.9µM* | 22% | -2%
O=C(NCC(c1ccco1)N1CCc2ccccc21)C(=O)Nc1ccccc1F (centres undefined) | -3% | 0% | ? | -9 | ? | · | · | · | ·
CC1=NN(c2ccccc2)C(=O)/C1=C\C=C\c1ccccc1 | 0% | -4% | 40µM* | -5 | -2% | 19* | ? | ? | -25%
O=C(Oc1oc(-c2ccco2)nc1C=Nc1ccccc1)c1ccco1 | 3µM* | 1% | 28µM* | -1 | -4% | 6* | ? | ? | -10%
O=C(CCN1CCN(c2ccccc2F)CC1)c1ccc(Br)cc1 | 8.4µM* | 0% | 18µM* | 0 | -1% | 17* | ? | ? | ?
COc1ccc(Cl)cc1C(Nc1cccnc1)c1ccc2cccnc2c1O (centres undefined) | 4.2µM* | 0% | 20µM* | -7 | -17% | 21* | ? | -30% | -19%
Cc1ccc(CNC(=O)c2cc(S(=O)(=O)N3CCCC(C)C3)cn2C)cc1 (centres undefined) | · | · | 16% | · | · | · | · | · | ·
O=C1/C(=C/c2ccco2)SC(=S)N1C1CCS(=O)(=O)C1 (centres undefined) | -14% | -1% | -5% | -24 | ? | · | · | · | ·
CCOC(=O)C1=C(Cc2ccc(Cl)cc2)C(=O)c2ccccc2C1=O | 4.7µM* | -4% | 6.3µM* | 1 | ? | 1.8* | ? | 23µM* | ?
COc1ccc([N+](=O)[O-])c(S(=O)(=O)c2ccccc2)n1 | 9.5µM* | 0% | 32µM* | -8 | ? | 15* | ? | 18µM* | 16µM*
Cc1ccc(S(=O)(=O)N2C[C@@H]3CCCC[C@@H]3[C@@H](C)[C@H]2c2cn(Cc3ccccc3)c3ccccc23)cc1 | -8% | -3% | -9% | -3 | ? | · | · | · | ·
O=C1CCCC2=C1C1(O)C(=O)c3ccccc3C1(O)O2 (centres undefined) | -11% | -7% | ? | -14 | -3% | 2.5* | 2.2µM* | 9% | 12%
